The structures appear in SMILES notation. The campaign covered roughly 68,000 compounds. About 2,700 (4%) showed an effect of 50% or more. Many of the other results were omitted from the sample, so strong results are more common in it than they were.

In this experiment the test system is Plasmodium berghei. Description: Screen against P. berghei liver stage (PbLuc), transformed with Luciferase, at 2uM. It is filed as functional, HepG2. The note with it: tested at 2 uM.
Take `O=C1[C@H]2CN(CC3CC3)C[C@H]2CN1Cc1cccc(F)c1`: the INHIBITION was 26.52%. To `COc1ccc(C2CN(c3cc(C)ncn3)CCN2C(C)=O)cc1` (stereo not drawn) belongs -28.43%. To `Cc1cc(CN2CCC(CNC(=O)c3ccc(C#N)cc3)C2)[nH]n1` (stereo not drawn) belongs 39.57%. To `Cn1c2c(ccc1=O)CC(NC(=O)Cc1ccsc1)CC2` (stereo not drawn) belongs 76.24%. For the molecule `c1ccc(-c2ncc(CNC3CCc4ncnn4C3)cn2)cc1` (stereo not drawn), the INHIBITION is 15.31%. As for `O=C(NC1CC1)[C@H]1C[C@H]2OCC[C@H]2N(Cc2ccc3ccccc3n2)C1`, the figure is 0.91%. To `O=C(c1cccs1)N1CCC(n2nc(-c3ccco3)ccc2=O)CC1` belongs 38.1%; to `COc1ccccc1C1(C(=O)N2CCN(CC(C)O)CC2)CC1` (stereo not drawn), 58.53%. As to `CCOC1CC2(CCN(Cc3nccn3C)CC2)C1`, the INHIBITION is recorded as 16.98%. As to `Cc1nccn1C1CCCN(C(=O)c2cccc(S(C)(=O)=O)c2)C1` (stereo not drawn), the INHIBITION is given as 5.72%. As for `CN1CCCCc2c1nc1c(c2N)CCCC1`, the INHIBITION was 14.11%.

On to `Cc1nn2cccnc2c1C(=O)N1CCCC(n2ccnc2)C1` (stereo not drawn), for which the INHIBITION was found to be 28.51%. Take `CC(=O)N1N=C(c2ccco2)OC1C(=O)NCCc1ccc(O)cc1` (stereo not drawn): the INHIBITION was 20.42%. Take `CCOCCN1CCO[C@H]2[C@H](OCc3ccccn3)CC[C@@H]21`: the INHIBITION is reported as 55.07%. To `CCCN(C(=O)c1ocnc1C)C1CCCN(Cc2ccccc2)C1` (stereo not drawn) belongs 4.72%; to `CCS(=O)(=O)N(C)C1CCN(C(=O)c2cccc(Cl)c2)CC1`, -41.98%; to `COc1ccc(C2=CCN(C(=O)C3CCCN(C(C)=O)C3)CC2)cc1` (stereo not drawn), 68.24%. To `CC(=O)N1CCOC(c2cc(N3CC(O)C3)nc(C)n2)C1` (stereo not drawn) belongs 18.8%. To `Cc1ccccc1CNC(=O)CN1CCN(Cc2nccn2C)CC1` belongs -34.45%.

Regarding `CCN(c1ccc(C(=O)N2CCCC(C)C2)cc1)S(=O)(=O)CC` (stereo not drawn), the INHIBITION came out at -2.82%. As for `CCn1cc(NC(=O)NCC(O)c2ccccc2)cn1` (stereo not drawn), the INHIBITION stood at 20.28%. As for `O=C(Cc1ccc(S(=O)(=O)C(F)F)cc1)N1CCCC1`, the figure is 33.7%; as for `Cc1ccsc1CN(CCN(C)C)C(=O)C1=NNC(=O)CC1`, -1.87%. For `O=S(=O)(NCC1(c2cccs2)CCOCC1)c1cccnc1`, the INHIBITION is listed as -0.59%. As for `CS(=O)(=O)N1CC2(CCN(C3COC3)C2)Cc2ccccc21` (stereo not drawn), the figure is 26.56%. For the molecule `O=C(NCC(F)(F)F)c1ccncc1`, the INHIBITION was 8.22%. To `CN(C)CC1CN(C(=O)CCc2ccccc2)Cc2nccn2C1` (stereo not drawn) belongs -43.66%. As for `CO[C@@H]1CC[C@H]2[C@H]1OCCN2C(=O)c1ccc(C)nc1`, the figure is 29.89%. To `COC(=O)[C@@H]1Cc2ncn(C(C)C)c2CN1S(=O)(=O)Cc1ccccc1` belongs 39.18%; to `NCCN1CCC(c2nnc(Cn3ccnc3)n2C2CC2)CC1`, 52.08%; to `Cc1cn(CC(=O)NC2CCC3(CC2)OCCO3)c2ccccc12`, 70.17%.

As to `Cn1c(=O)oc2cc(Nc3ncc(C#N)cc3Cl)ccc21`, the INHIBITION was 53.13%. For the molecule `CCn1c(C)nnc1SCCNC(=O)c1cnc(C(C)(C)C)nc1O`, the INHIBITION is listed as 3.86%. Take `CCOc1ccccc1CCNC(=O)NCC(O)c1cccs1` (stereo not drawn): the INHIBITION is reported as -23.79%. As for `CC(C)N1CCOCC2(CCCN(C(=O)c3cncn3C)C2)C1` (stereo not drawn), the figure is 9.1%. In the case of `Cc1noc(C)c1-c1cc(C2CCNCC2)ccn1`, the INHIBITION turned out to be -18.04%.

On to `CCN1CCN(C(=O)NC(C)c2noc(-c3ccccc3)n2)CC1` (stereo not drawn), for which the INHIBITION is listed as 88.75%.

For `CN(C)C(=O)CN1CCC(c2c(C(N)=O)sc3ncccc23)C1` (stereo not drawn), the INHIBITION is given as -21.9%. As for `CC(C)c1nccn1Cc1cc(C(=O)NCC(F)(F)F)n[nH]1`, the figure is -7.52%; as for `Cc1noc(C)c1-c1cncc(CC2CCN(C(=O)c3cc[nH]n3)C2)n1` (stereo not drawn), 61.16%; as for `O=C(NCCc1noc(C2CCCO2)n1)c1cn2ccsc2n1` (stereo not drawn), 40.88%. Turning to `Cc1c(CN2CCCC(O)C2)[nH]c2ccc(F)cc12` (stereo not drawn), the INHIBITION came out at -1.51%. As for `COCCC(=O)N1C[C@@H](c2ccccc2F)[C@@]2(CCCC(=O)N2)C1`, the figure is -6.19%. To `O=C(Nc1ccc2c(c1)OCO2)N1CCN(CCn2ccnc2)CC1` belongs 58.59%. As for `CC(C)S(=O)(=O)NC(=O)c1cc(-c2cccc(Cl)c2)no1`, the figure is 38.67%; as for `COC(=O)CN(C(=O)C(C)c1c(F)cccc1F)c1cccc(C)n1` (stereo not drawn), -23.76%; as for `CCn1c(CN2CCC(O)(C(=O)OC)CC2)nc2c(F)cccc21`, 54.32%. For the molecule `c1cncc(COCC2CN(Cc3ccncc3)Cc3ccnn3C2)c1` (stereo not drawn), the INHIBITION was -34.65%.

Take `CCCS(=O)(=O)CCSc1cccc(C#N)c1`: the INHIBITION stood at 32.97%.

In the case of `CNc1nc(CNC(=O)Nc2cccc(Cl)c2Cl)cs1`, the INHIBITION came out at 61.09%. To `COc1ccc(-c2nnc(CNCCn3cccn3)o2)cc1` belongs -16.99%.

`Cc1cc(NCc2cc(C)oc2C(F)(F)F)n2nc(C)cc2n1`: the INHIBITION came out at 51.77%.

Take `c1cncc(CN2CCC(c3ccc4c(c3)OCO4)CC2)c1`: the INHIBITION is listed as 17.24%. For `CCOc1ccccc1C(=O)N1CCCC1c1ncc2c(n1)CCNC2` (stereo not drawn), the INHIBITION is -2.7%. As for `Cc1ccc(CC(=O)N2CCC(Nc3cccnn3)CC2)s1`, the figure is 50.75%; as for `CCCNC(=O)C(C)Oc1ccccc1` (stereo not drawn), 64.08%. With `O=c1c2ccc(C(F)(F)F)cc2ncn1CCCN1CCCCC1CO` (stereo not drawn), the INHIBITION is recorded as -13.49%.

For `CC(C)(C)Oc1ccc(NCC(=O)NCc2ccco2)cc1`, the INHIBITION was -62.92%. To `Cc1nnc(SC2CCN(c3sccc3C#N)C2=O)[nH]1` (stereo not drawn) belongs 6%; to `Cc1ccc(N2CCC(N3C[C@@H](CN(C)C)[C@@H](CO)C3)CC2)cc1`, 27.85%; to `CCN(C)C(=O)[C@H]1C[C@@](CC(C)C)(C(=O)OC)N(C)[C@H]1c1cccnc1`, 59.03%.

For the molecule `Cc1ccc(C(=O)N2CCC3(CCCCC3)C2)c(=O)[nH]1`, the INHIBITION is reported as -8.54%.

With `O=c1[nH]c2cn(-c3cccc(Cl)c3)c(=O)n2n1Cc1cccc(F)c1`, the INHIBITION is given as 42.62%. Turning to `CCOc1cc(F)ccc1NC(=O)NCC(c1cnn(C)c1)N(C)C` (stereo not drawn), the INHIBITION is given as -24.88%.

For `Cc1cnn(CC2CCCCN2Cc2ncc(C(C)(C)C)o2)c1` (stereo not drawn), the INHIBITION turned out to be 30.91%. As for `COc1ccccc1C1CCN(c2ccc3cc[nH]c3n2)CC1`, the figure is 76.27%; as for `COc1ccc(-c2noc(C3CC(C(C)C)=NO3)n2)cc1` (stereo not drawn), 7.37%; as for `CSCC(CCO)NC(=O)Nc1ccc(Br)cc1` (stereo not drawn), -39.48%. To `CC(C)Nc1nc2c(s1)C(=O)CN(CC1CC1)C2` belongs -17.3%; to `CC(C)N1CCc2c(c(COc3cccnc3)nn2CC2CC2)C1`, -0.59%. As for `CC(C(=O)Nc1ccc(N2CCCCC2)nc1)n1ccnc1` (stereo not drawn), the figure is -34.5%; as for `CS(=O)(=O)N1CCCC1c1cccc(Nc2nccs2)n1` (stereo not drawn), 69.91%; as for `Cc1cc(C(=O)Nc2cc(C3CC3)n[nH]2)c2c(C)nn(C)c2n1`, 40.99%. In the case of `CS(=O)(=O)c1snnc1C1CCN(Cc2ccc3nccnc3c2)CC1`, the INHIBITION is reported as 28.67%. As for `CC(C)c1cc2c(s1)NC(c1ccccn1)NC2=O` (stereo not drawn), the figure is -23.17%. As for `Cc1cc(NCc2ccco2)nc2[nH]nc(N)c12`, the figure is -0.89%; as for `CCc1nc(CN2CCCC(NCCn3cncn3)C2)no1` (stereo not drawn), 35.56%; as for `CCN(CCO)C[C@@H]1CN(c2nc(C)cc(C)n2)C[C@@H]1CO`, 5.88%. To `Cc1cc(NCCCC(F)(F)F)n2nc(C)cc2n1` belongs -2.24%; to `Cc1nn(C)c(N(C)C)c1CNCc1cccc(Cn2cccn2)c1`, 50.32%; to `CN(Cc1ncnn1C)C(=O)CCn1ccc2ccccc21`, -2.19%. For `CN1CCN(Cc2cn3c(n2)CN(Cc2ccncc2)CC3)CC1`, the INHIBITION turned out to be 51.26%. To `CC(Cn1ccnc1)NC(=O)N1CCN(Cc2ccco2)CC1` (stereo not drawn) belongs 32.64%. Consider `O=C(c1ccc2ccccc2c1)C1CCCN(C(=O)Cn2cncn2)C1` (stereo not drawn), for which the INHIBITION was found to be 25.9%.

Consider `CCc1ccc(S(=O)(=O)Nc2ccn(CC(=O)OC)n2)cc1`, for which the INHIBITION was determined as 11.9%. To `CC1(C)Cc2nc(C(C)(C)C)ncc2C(NC(=O)CN)C1` (stereo not drawn) belongs 21.28%; to `Cc1ccc(F)cc1NC(=O)C1CCCN1C(=O)C(C)C` (stereo not drawn), 15.27%; to `CC(CNC(=O)NCc1ccsc1)CC1(C)OCCO1` (stereo not drawn), -35.5%. In the case of `CC(C)Cc1noc(CN(C)C[C@]2(O)CCCN3CCCC[C@@H]32)n1`, the INHIBITION is reported as 58.09%. As for `O=c1cc(-c2cccnc2)nc(-c2ccc(CN3CC[C@H](O)C3)cc2)[nH]1`, the INHIBITION is given as 39.51%. To `CCc1nc2ccccc2n1C(CC)C(=O)N(C)Cc1noc(C)n1` (stereo not drawn) belongs -0.85%; to `CCCC(=O)N1CCC(c2ncc3c(n2)CCNC3)CC1`, 5.15%; to `CN(C)C(=O)N1CCn2c(Cn3cccn3)cnc2C1`, 25.4%.

Consider `O=C(CCCn1cncn1)N1CCC2(CCCNC2=O)C1` (stereo not drawn), for which the INHIBITION was determined as 43.1%. Regarding `Cc1cccc(COc2ccc(C(C)NC(=O)CNC(N)=O)cc2)c1` (stereo not drawn), the INHIBITION was found to be 32.26%. To `NC(=O)NCCC(=O)N1CCC(c2cc(Cc3ccccc3)n[nH]2)CC1` belongs 42.27%.

With `CC(C)=CCN1C[C@@H]2CC[C@H]1CN(C(=O)c1ccc3c(c1)OCO3)C2`, the INHIBITION was 34.98%. To `CC(Cn1cccn1)NCc1nc(-c2cccc(Cl)c2)no1` (stereo not drawn) belongs 73.05%; to `COc1ccc(C(=O)C2CCCN(Cc3cccc(F)c3)C2)c(OC)c1` (stereo not drawn), -14.94%.

Regarding `CN(CCOc1cccc(F)c1)Cc1nc2c(cnn2C)c(=O)[nH]1`, the INHIBITION was 47.87%. As for `O=C(O)c1ccc(F)c(S(=O)(=O)Nc2c(F)cccc2-n2cccn2)c1`, the figure is 52.67%; as for `O=S1(=O)CCCN1Cc1coc(-c2cccs2)n1`, 21.33%. As for `CC(C)CC(=O)N1CC[C@H]2N(C)CC[C@@]2(C(=O)Nc2ccccc2)CC1`, the figure is 11.87%.

The values are drawn from ChEMBL document CHEMBL4513216, “Probing the Open Global Health Chemical Diversity Library for Multistage-Active Starting Points for Next-Generation Antimalarials” (ACS Infect Dis, 2020).
